Results as given in the supplement of paper PMC6555819.

Legend:
Experiment in all cases: PBM binding z-score (relative to random genomic background probes); higher = stronger binding; sequences stand for … in GC…GCGATTGACAGCGTAGAATGAAGG
[1] = test system: FXR:RXRa (NR concentration 270 nM, RXRa partner concentration 90 nM)
How it was run: (§1)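 The probes on custom Agilent 4×180K protein-binding microarrays were double-stranded, with 34-nt variable regions bearing direct-repeat seeds, single-nucleotide variants, half-site ablations and random human genomic background sequences. Incubation lasted 1 h with ligand-free nuclear receptor dimers in PBS pH 7.4, 2% milk, 0.02% Triton X-100, 1 mM DTT, 0.2 mg/mL BSA and 0.4 mg/ml salmon testes DNA. Antibodies against each partner (one per run) detected bound dimers, and fluorescence scans were regression-normalized. Binding z-scores take the random background probes as reference.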

[2] = test system: LXRa:RXRa (NR concentration 270 nM, RXRa partner concentration 90 nM)
How it was run: as §1

[3] = test system: LXRa homodimer (NR concentration 270 nM)
How it was run: as §1

[4] = test system: LXRb:RXRa (NR concentration 270 nM, RXRa partner concentration 90 nM)
How it was run: as §1

[5] = test system: LXRb homodimer (NR concentration 270 nM)
How it was run: as §1

[6] = test system: PPARa:RXRa (NR concentration 270 nM, RXRa partner concentration 90 nM)
How it was run: as §1

[7] = test system: PPARg:RXRa (NR concentration 180 nM, RXRa partner concentration 90 nM)
How it was run: as §1

[8] = test system: PPARg:RXRa 270nM:90nM, anti-RXR (NR concentration 270 nM, RXRa partner concentration 90 nM)
How it was run: as §1

[9] = test system: PPARg:RXRa 30nM:10nM, anti-RXR (NR concentration 30 nM, RXRa partner concentration 10 nM)
How it was run: as §1

[10] = test system: PPARg:RXRa 90nM:30nM, anti-RXR (NR concentration 90 nM, RXRa partner concentration 30 nM)
How it was run: as §1

[11] = test system: PPARg:RXRa DBDmut IVT, anti-RXR (DBD mutation: RXRa K156A/R161A, NR concentration 270 nM, RXRa partner concentration 90 nM)
How it was run: as §1

[12] = test system: PPARg:RXRa IVT, anti-PPARg (NR concentration 270 nM, RXRa partner concentration 90 nM)
How it was run: as §1

[13] = test system: PPARg DBDmut:RXRa IVT, anti-PPARg (DBD mutation: PPARg1 K132A/R137A, NR concentration 270 nM, RXRa partner concentration 90 nM)
How it was run: as §1

[14] = test system: PPARg DBDmut IVT, anti-PPARg (DBD mutation: PPARg1 K132A/R137A, NR concentration 270 nM)
How it was run: as §1

[15] = test system: PPARg homodimer (NR concentration 180 nM)
How it was run: as §1

[16] = test system: PXR:RXRa (NR concentration 270 nM, RXRa partner concentration 90 nM)
How it was run: as §1

[17] = test system: PXR homodimer (NR concentration 270 nM)
How it was run: as §1

[18] = test system: RARa:RXR (NR concentration 270 nM, RXRa partner concentration 90 nM)
How it was run: as §1

[19] = test system: RARa homodimer (NR concentration 270 nM)
How it was run: as §1

[20] = test system: RARb:RXRa (NR concentration 270 nM, RXRa partner concentration 90 nM)
How it was run: as §1

Row | Sequence | PBM binding z-score [1] | PBM binding z-score [2] | PBM binding z-score [3] | PBM binding z-score [4] | PBM binding z-score [5] | PBM binding z-score [6] | PBM binding z-score [7] | PBM binding z-score [8] | PBM binding z-score [9] | PBM binding z-score [10] | PBM binding z-score [11] | PBM binding z-score [12] | PBM binding z-score [13] | PBM binding z-score [14] | PBM binding z-score [15] | PBM binding z-score [16] | PBM binding z-score [17] | PBM binding z-score [18] | PBM binding z-score [19] | PBM binding z-score [20]
1 | TATGCTAGGTCAACGATGGTCAGCTAATCTGCTA | 3.36 | 4.53 | 2.1 | 2.25 | 0.889 | 3.37 | 2.89 | 2.78 | 0.716 | 1.87 | 2.97 | 3.84 | 1.31 | 1.14 | 1.14 | 1.77 | -0.438 | 2.6 | -0.282 | 3.96
2 | TCTATTTGGTCACGGAGGTCACACACGACGGGTA | 3.93 | 3.92 | 3.39 | 3.88 | 2.63 | 4.23 | 4.04 | 4.8 | 4.57 | 4.77 | 2.53 | 4.35 | 4.5 | 3.22 | 3.91 | 4.86 | 2.58 | 4.88 | 2.06 | 4.21
3 | GCTCGCAGGACAAGGTCAGAGCTTTGTCCGTAGA | 1.42 | 1.47 | -0.546 | 1.08 | -1.31 | 2.19 | -0.311 | 0.692 | -0.968 | -0.0202 | -0.189 | 0.355 | -1.69 | -1.23 | -0.0307 | 1.35 | -0.47 | 1.6 | -1.24 | 3.05
4 | TCTAGTTGGTCAAAGGTCACATACTCGAAATGCG | 5.54 | 5.66 | 3.58 | 5.2 | 2.28 | 6.24 | 10.8 | 9.78 | 9.93 | 11.1 | 3.45 | 6.25 | 1.46 | 1.64 | 5.02 | 5.59 | 1.83 | 7.12 | 3.51 | 4.83
5 | TCTAGTTGGTCACGGAGGTCACACTCGACGGGTA | 3 | 3.28 | 2.58 | 3.06 | 0.84 | 3.75 | 2.84 | 3.93 | 3.54 | 3.5 | 2.74 | 4.57 | 1.32 | 0.684 | 2.95 | 4.31 | 1.37 | 4.2 | 1.39 | 3.91
6 | CTCGAAAGGTCGGGCTCAGGTGAGTATACCAAAC | 3.1 | 2.11 | -0.238 | 1.9 | 0.116 | 3.25 | 0.671 | 1.88 | -0.168 | 0.853 | 0.601 | 1.13 | 0.0395 | -0.176 | 1.13 | 1.64 | -0.297 | 2.71 | 0.232 | 3.36
7 | TCGAGTAGGTTAAGGGCATTCAGAATGGCGTCGA | 0.969 | 1.02 | -0.302 | 0.27 | -1.02 | 1.75 | 1.68 | 2.85 | 1.35 | 2.37 | 2.73 | 2.37 | -0.645 | -1.04 | 0.261 | 0.999 | 0.373 | 0.821 | -0.417 | 2.03
8 | TCTTGGAGATCAGCAGGTTAAGAAAGCTGGCCAA | 0.173 | -0.0127 | -0.38 | 0.0269 | -0.539 | 0.752 | -0.546 | 0.883 | 2.2 | 1.52 | 1.35 | -0.4 | -0.469 | -0.467 | -0.281 | 0.203 | -0.366 | 0.266 | 0.00806 | 0.0526
9 | CGTCCAAGCTCAAGGTCAGTGAAAGAGACTCGAA | 1.45 | 1.33 | 0.213 | 1.25 | -0.283 | 1.93 | 0.495 | 1.14 | 0.132 | 0.792 | -0.0335 | 0.547 | -0.701 | -0.496 | 1.59 | 1.51 | 0.437 | 1.86 | 0.0805 | 3.43
10 | CAAACTAGGTCACGAAAGGTCGAAGTCGAATGAC | 5.94 | 6.62 | 2.69 | 5.17 | 0.867 | 6.03 | 9.65 | 7.81 | 5.91 | 8.11 | 8.79 | 9.21 | 6.19 | 3.15 | 3.9 | 5.95 | 1 | 5.45 | 1.66 | 4.86
11 | TCTAGCAGGCCAGACGGTCACTCAAGAGGTACGG | -0.139 | -0.465 | -0.491 | -0.378 | -0.934 | 0.21 | 0.662 | 1.52 | 1.72 | 1.67 | 0.883 | 0.0624 | -0.226 | -0.934 | -0.417 | -0.727 | -0.716 | -0.457 | -0.452 | 1.04
12 | CAAACTAGGTCATTGACAGGACAGTGAATAGTAA | 4.7 | 3.38 | 0.946 | 2.29 | 0.688 | 4.71 | 7.82 | 6.85 | 3.97 | 6.16 | 8.37 | 8.3 | 2.39 | 1.76 | 2.3 | 1.73 | 0.252 | 2.35 | 0.262 | 3.75
13 | GGAACGAGGGTAAAGTTGATAGCATCTGTCGACG | 0.472 | 0.494 | -0.531 | 0.361 | -0.696 | 3.37 | 5.63 | 6.72 | 4.9 | 7.39 | 2.48 | 2.91 | 0.376 | -0.666 | 0.544 | 0.0856 | -0.214 | 0.287 | -0.126 | 0.952
14 | ACTATTAGTTGAGACGAGGGGAACCGATAGGTTG | 0.227 | -0.0882 | -0.278 | -0.282 | 0.604 | -0.0604 | 0.569 | -0.00558 | 0.211 | 0.143 | 0.452 | 0.325 | 0.853 | 0.931 | -0.148 | -0.0512 | 0.29 | -0.00202 | 0.237 | 0.18
